Consider 5 compounds from PubChem BioAssay.

The viability is a read-out of living cells in per cent, often relative to untreated cells. In general, inhibition refers to the relative decrease from the control value, in per cent.

A short description of experiment [1]: reducers of endogenous Her2 protein level, primary screen, SKBR3 breast tumor cells, AlphaScreen, ATP viability (AID 461;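 active = Her2 level under about 52% in both replicate screens, with viability over 70% of control, limit read from the data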;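 for Her2 level: lower value means less Her2 protein in the cells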;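 for viability: percent of carrier control wells set as 100% viability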). As to conditions: 18-24 h, measured here: SKBR3 viability, ATP luminescence, at 10 µM. On the technique in general: Alpha assays give light when donor and acceptor beads are brought close together.
In experiment [2] the target is Receptor tyrosine-protein kinase erbB-2 (Homo sapiens) (UniProt P04626). The experiment is described as above. As to conditions: 18-24 h, at 10 µM, stronger effect = lower value.
Chain of Receptor tyrosine-protein kinase erbB-2 (Homo sapiens) (P04626 whole entry, looked up): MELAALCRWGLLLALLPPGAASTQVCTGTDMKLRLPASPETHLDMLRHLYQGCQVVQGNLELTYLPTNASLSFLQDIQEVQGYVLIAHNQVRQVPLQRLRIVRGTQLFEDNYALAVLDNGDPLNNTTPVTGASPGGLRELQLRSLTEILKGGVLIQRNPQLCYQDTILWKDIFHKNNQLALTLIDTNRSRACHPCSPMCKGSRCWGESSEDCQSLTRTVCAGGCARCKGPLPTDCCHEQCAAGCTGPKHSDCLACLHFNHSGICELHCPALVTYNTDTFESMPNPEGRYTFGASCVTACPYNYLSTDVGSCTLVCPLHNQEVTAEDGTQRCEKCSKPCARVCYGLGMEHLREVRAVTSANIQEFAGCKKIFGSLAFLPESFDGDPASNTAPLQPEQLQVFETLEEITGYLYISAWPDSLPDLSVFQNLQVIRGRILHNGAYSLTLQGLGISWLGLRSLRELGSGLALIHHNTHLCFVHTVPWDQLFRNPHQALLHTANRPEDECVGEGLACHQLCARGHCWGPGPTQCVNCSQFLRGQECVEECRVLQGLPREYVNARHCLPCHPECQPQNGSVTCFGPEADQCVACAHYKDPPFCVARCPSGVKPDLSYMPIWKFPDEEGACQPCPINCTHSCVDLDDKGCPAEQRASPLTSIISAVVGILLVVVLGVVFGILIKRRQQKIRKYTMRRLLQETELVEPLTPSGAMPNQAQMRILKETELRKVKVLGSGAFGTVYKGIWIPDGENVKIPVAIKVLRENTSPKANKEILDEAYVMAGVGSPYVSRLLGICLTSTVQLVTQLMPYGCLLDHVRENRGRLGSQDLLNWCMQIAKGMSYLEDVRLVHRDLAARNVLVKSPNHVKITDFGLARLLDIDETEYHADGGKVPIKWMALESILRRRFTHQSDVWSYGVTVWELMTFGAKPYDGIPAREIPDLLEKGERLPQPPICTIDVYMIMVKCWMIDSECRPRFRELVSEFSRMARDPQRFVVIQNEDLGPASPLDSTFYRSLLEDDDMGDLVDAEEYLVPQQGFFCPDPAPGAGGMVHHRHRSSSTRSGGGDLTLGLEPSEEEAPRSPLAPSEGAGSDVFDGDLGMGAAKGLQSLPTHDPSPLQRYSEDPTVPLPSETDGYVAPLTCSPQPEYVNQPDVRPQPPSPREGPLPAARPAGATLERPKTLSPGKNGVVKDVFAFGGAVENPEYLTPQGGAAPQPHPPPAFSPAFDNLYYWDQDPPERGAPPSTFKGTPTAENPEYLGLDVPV
A short description of experiment [3]: SK-BR-3 cell growth inhibitors, pilot screen, 24 h, human (AID 572;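 active = viability at or below 10% of carrier control in both of two separate runs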;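 note: compound exposure lasted between 18 and 24 h rather than exactly 24 h; 100% = carrier-treated control wells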). To be noted: SK-BR-3 viability, CellTiter-Glo luminescence, at 10 µM, stronger effect = lower value. On the technique in general: In ATP-based viability assays light output follows the ATP content of the culture.
Experiment [4] can be described thus: HUVEC growth inhibition – cell-based, human, primary screen (AID 575;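 active = viability at or below 30% in both replicate assays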;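 note: 100% = median of untreated cell wells with 0.1% DMSO on each plate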). As to conditions: HUVEC proliferation, CellTiter-Glo luminescence, 72 h; at 10 µM; stronger effect = lower value.
The nature of experiment [5]: growth inhibitors of H69AR lung tumor, primary screen, human, duplicate replicates (AID 580;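 active = viability at or under a set limit in both replicates, limit being median viability minus 3 SD, cut at about 48% in these data, passing the limit was not always enough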;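 note: 100% = mean luminescence of untreated wells and 0% = no signal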). To be noted: H69AR lung tumor cells viability, ATP luminescence, 72 h; at 10 µM; stronger effect = lower value.
Experiment [6] in a line: reversal of MRP1-mediated doxorubicin resistance, pilot screen, H69AR cells, doxorubicin co-treatment (AID 601;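 active = viability loss from added drug above about 55%, and viability with drug at most 40%, in both replicates, limit read from the data, passing the limit was not always enough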). As to conditions: CellTiter-Glo, 72 h, at 10 µM; for differential viability (reversal): stronger effect = higher value.
Experiment [7] can be described thus: 384-well plate pilot, post-Golgi transport modulator project, inhibition of yeast transport mutant growth (AID 636; in the data active = inhibition above about 31%). To be noted: absorbance 615 nm, about 18 h, stronger effect = higher value.
The nature of experiment [8]: growth suppression of yeast trafficking mutant, preliminary HTS, modulators of trafficking downstream of Golgi apparatus project, 1536-format plate, OD 615 nm (AID 637; in the data active = inhibition above about 30%). As to conditions: yeast transport mutant growth, absorbance 615 nm, 18 h; stronger effect = higher value.
Experiment [9] can be described thus: OD615 S. cerevisiae growth inhibition, permissive medium, pilot counter-assay, permissive growth control for S. cerevisiae lifespan shortening project (AID 705;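 active = growth inhibition above 25% in both replicates, a cutoff set 3 SD above the mean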). As to conditions: OD615, 24 h, at 10 µM, stronger effect = higher value.
Experiment [10] is described as follows: Restrictive medium S. cerevisiae growth inhibition, OD615, pilot screen of yeast lifespan reduction project, restrictive growth control (AID 706;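 active = growth inhibition above a set limit, 3 SD over mean compound inhibition, in both replicates, cut at about 43% in these data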;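 note: modified DeaD lifespan yeast strain shifted to restrictive glucose medium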). To be noted: OD615, 48 h, at 10 µM, stronger effect = higher value.
A short description of experiment [11]: viability gain of MRP-1-high H69AR cells under doxorubicin, pilot screen, MRP-1 activator project, CellTiter-Glo, duplicate (AID 807;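 active = viability increase at or above a cutoff of the median across tested compounds plus 3 SD, cut at about 8.5% in these data, passing the limit was not always enough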;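 note: compound pretreatment 18-22 h then 72 h combined with doxorubicin; 0% = doxorubicin alone and 100% = vehicle without doxorubicin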). To be noted: H69AR viability with doxorubicin, CellTiter-Glo luminescence; at 10 µM; stronger effect = higher value.
Experiment [12] in a line: growth suppression of beta-catenin knockout HCT116, pilot screen, human colon tumor cells (AID 823;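 active = cell viability at or below a set limit in both duplicate runs, the limit being the all-compound median minus 4 SD, cut at about 23% in these data, passing the limit was not always enough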;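 note: 0% = wells killed by 20 µM Hyamine and 100% = untreated DMSO cell wells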). As to conditions: CellTiter-Glo, 60 h, at 10 µM, stronger effect = lower value.
Experiment [13] can be described thus: growth suppression of PTEN-deleted HCT116, pilot screen, cell-based, HCT116 clonal line, CellTiter-Glo (AID 824;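 active = viability at or below 27.92% in each of two runs, the all-compound median minus 4 SD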;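 note: 0% = 20 µM Hyamine control and 100% = vehicle cell control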). To be noted: 60 h, at 10 µM, stronger effect = lower value.
The nature of experiment [14]: inhibitors of the yeast RAM network, pilot screen, dse1pr::URA3 reporter, 5-FOA selection (AID 869).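 Note: 0% = DMSO wells with no growth and 100% = 10 µM 1-NA-PP1 with full growth; RAM network block rescues cells from 5-FOA so hits raise OD615 growth.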 As to conditions: S. cerevisiae dse1pr::URA3 5-FOA growth, OD615, 2 d; at 10 µM; stronger effect = higher value; strain carries analog-sensitive mutant Cbk1 kinase.
Experiment [15] is described as follows: RAM signaling pathway blockade in yeast – S. cerevisiae, Pdr1DBD-CYC8 efflux-inhibited sensitized strain, primary screen (AID 1298;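 active = RAM network inhibition above 8.4% in each of two replicates, 3 SD over the compound average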;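 note: 0% = DMSO untreated cells without growth and 100% = 10 µM 1-NA-PP1 full growth; higher means more yeast growth rescued from 5-FOA killing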). To be noted: S. cerevisiae cbk1-as DSE1-URA3 strain, 5-FOA growth OD615, 2 d; at 50 µM; stronger effect = higher value.
Setting [16] is: H69AR cells + 2 uM doxorubicin, measured here: viability with 2 uM doxorubicin, stronger effect = lower value.
The mark [17] stands for this setting: H69AR cells, compound alone cytotoxicity.

Molecules are shown by their SMILES. Results filed as inconclusive are left out. The source made the active and inactive calls.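 Rule for the calls, unless noted: active = inhibition over a set limit, the all-compound mean plus 3 SD, in both replicate runs; inconclusive = over that limit in just one replicate run; inactive = at or under that limit in both runs.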

For `CCOC(=O)c1ccc2[nH]c3c(c2c1)CN(C)CC3`, the viability in experiment [1] was 94%; in [3], 94% (inactive); in experiment [4], 86.6% (inactive); in experiment [5], 93.7% (inactive); in [6] (setting [16]), 85.8%; in experiment [6] (setting [17]) it was 93.7%. The results for the viability in [12] and in experiment [13] were 44% (inactive) and 56.9% (inactive), respectively. For the same compound, the Her2 level in experiment [2] is 87.5% (inactive). The differential viability (reversal) in experiment [6] (H69AR cells + 2 uM doxorubicin) was 7.91% (inactive). In addition, the inhibition in [7] is -4.27% (inactive); in experiment [8], -0.83% (inactive); in experiment [14], 0.51% (inactive). For the same compound, the results for the growth inhibition in experiment [9] and in [10] were -4.7% (inactive) and 10.1% (inactive), respectively. Further, in experiment [11], the viability increase is 0.26% (inactive). Besides, the RAM network inhibition in experiment [15] is 0.47% (inactive).
Take `COc1cccc(C2C3=C(N=C4SCC(=O)N42)c2ccccc2CC3)c1OC` (stereo not given): the viability in [1] is 103%; in experiment [3], 103% (inactive); in [4], 65.7% (inactive); in experiment [5] it was 98.2% (inactive); in [6] (setting [16]), 78.4%; in experiment [6] (setting [17]), 98.2%. Moreover, the viability in experiment [12] was 65.8% (inactive); in experiment [13], 68.5% (inactive). In [2], the Her2 level is 115% (inactive). Besides, the differential viability (reversal) in experiment [6] (H69AR cells + 2 uM doxorubicin) is 19.8% (inactive). The inhibition in experiment [7] is -1.69% (inactive); in experiment [8], -6.83% (inactive); in [14], 0.915% (inactive). The results for the growth inhibition in experiment [9] and in experiment [10] were -15.1% (inactive) and -9.8% (inactive), respectively. In addition, the viability increase in experiment [11] is -1.55% (inactive). Moreover, in [15], the RAM network inhibition is 5.99% (inactive).
As to `O=C(CSc1nnc(Cn2c(=O)sc3ccccc32)n1-c1ccccc1)NCC1CCCO1` (stereo not given), the viability in [1] was 80.5%; in experiment [3], 80.5% (inactive); in experiment [4], 82.3% (inactive); in experiment [5] it was 99.8% (inactive); in [6] (setting [16]), 87.2%; in experiment [6] (setting [17]) it was 99.8%. For the same compound, the viability in [12] was 99.1% (inactive); in experiment [13], 98.6% (inactive). The Her2 level in experiment [2] was 108% (inactive). The differential viability (reversal) in experiment [6] (H69AR cells + 2 uM doxorubicin) was 12.6% (inactive). For the same compound, the inhibition is -1.92% (inactive) in experiment [7], 0.83% (inactive) in experiment [8] and 1.41% (inactive) in [14]. The growth inhibition in [9] is -4.79% (inactive); in experiment [10], 10.2% (inactive). Also, in experiment [11], the viability increase is -2.08% (inactive). Moreover, the RAM network inhibition in [15] was 0.47% (inactive).
Consider `CCOC(=O)N1CCC(N2C(=O)c3ccccc3C2Nc2ccccc2C)CC1` (stereo not given), for which the viability in [1] was 95.5%; in experiment [3], 95.5% (inactive); in experiment [4], 84% (inactive); in experiment [5], 79.8% (inactive); in experiment [6] (setting [16]), 47.8%; in experiment [6] (setting [17]) it was 79.8%. Further, the viability was 88.2% (inactive) in experiment [12] and 82.5% (inactive) in experiment [13]. Moreover, the Her2 level in experiment [2] was 96.5% (inactive). Besides, the differential viability (reversal) in [6] (H69AR cells + 2 uM doxorubicin) is 32% (inactive). The inhibition in experiment [7] was -5.2% (inactive); in [8], -8.5% (inactive); in [14] it was 2.58% (inactive). The growth inhibition in experiment [9] was -16.1% (inactive); in experiment [10] it was -23.2% (inactive). Further, the viability increase in experiment [11] was -4.35% (inactive). Moreover, the RAM network inhibition in [15] was 7.43% (inactive).
Turning to `CCN(CC)CCN1C(=O)c2oc3ccc(F)cc3c(=O)c2C1c1ccncc1` (stereo not given), the viability is 89.5% in [1]; 89.5% (inactive) in [3]; 95.6% (inactive) in [4]; 87.5% (inactive) in experiment [5]; 83.5% in experiment [6] (setting [16]); 87.5% in [6] (setting [17]). For the same compound, the viability in [12] is 96.4% (inactive); in [13] it was 95.9% (inactive). The Her2 level in experiment [2] is 96.5% (inactive). Besides, in experiment [6] (H69AR cells + 2 uM doxorubicin), the differential viability (reversal) was 4.02% (inactive). The inhibition in experiment [7] was -3.2% (inactive); in [8], -8.67% (inactive); in [14], 0.78% (inactive). The growth inhibition in experiment [9] was -0.15% (inactive); in experiment [10], -0.92% (inactive). In addition, the viability increase in experiment [11] is 0.69% (inactive). Moreover, in experiment [15], the RAM network inhibition is 2.14% (inactive).
